DRD3 antagonist = qHTS of D3 Dopamine Receptor Antagonist: qHTS | D(3) dopamine receptor (Homo sapiens), P35462 | AID 652054, 2013 | D3R cells, DiscoveRx beta-arrestin luminescence, antagonist mode; stronger effect = lower value | max response, negative = inhibition, % | 2.5% of 360,000 active; in the data active = max response below about -50%; inconclusive = no clear call, values can overlap the other calls; also: % is scaled to controls: 0 for no effect and ±100 for the full control effect
Target sequence (P35462 whole entry, looked up): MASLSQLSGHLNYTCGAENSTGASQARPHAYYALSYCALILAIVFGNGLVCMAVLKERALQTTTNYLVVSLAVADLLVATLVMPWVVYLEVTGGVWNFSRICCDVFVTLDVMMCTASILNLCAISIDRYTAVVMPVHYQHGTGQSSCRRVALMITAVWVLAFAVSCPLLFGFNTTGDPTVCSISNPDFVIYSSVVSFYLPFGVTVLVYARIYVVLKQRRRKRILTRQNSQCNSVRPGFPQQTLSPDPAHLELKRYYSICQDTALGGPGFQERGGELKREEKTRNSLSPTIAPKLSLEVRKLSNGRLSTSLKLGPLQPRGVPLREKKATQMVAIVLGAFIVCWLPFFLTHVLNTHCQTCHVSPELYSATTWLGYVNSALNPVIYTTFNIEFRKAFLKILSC
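Cells plated overnight at 1500 cells/well, then exposed to library compounds with dopamine controls for 90 minutes at 37 degrees C. DiscoveRx reagent added for 30–60 minutes at room temperature; luminescence read, quantitative HTS format.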
DRD3 agonist = qHTS of D3 Dopamine Receptor Agonist: qHTS; D3R DiscoveRx beta-arrestin cells, luminescence, 90 min; max activation, %; 0.58% of 410,000 active; AID 652048, 2013; in the data active = max activation above about 30%; also: 0% is about no effect
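Agonist-mode cell screen: cells plated at 1500/well and incubated overnight at 37 °C, then exposed to library compounds for 90 min at 37 °C. Detection reagent was added for 30–60 min at room temperature, and luminescence was read.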
DT40 TDP1 CPT = qHTS for Inhibitors of human tyrosyl-DNA phosphodiesterase 1 (TDP1): qHTS in cells in presence of CPT. chicken DT40 Tdp1-/-;hTDP1 cells + 20 nM CPT, ATP luminescence, 48 h. Potency, µM (doses to about 46.2 µM), inactives show top-dose activity change, negative = growth inhibition, most hits filed as inhibitors. 12% of 420,000 active. AID 686979, 2013; also: potency is read from the fitted curve at half-maximal effect; % is scaled to controls: 0 for no effect and ±100 for the full control effect; nearly all actives have a fitted effect of over 55% in size
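Chicken DT40 Tdp1-/- cells complemented with human TDP1, 400 cells/well, exposed to compounds plus 20 nM camptothecin for at least 48 h at 37 C; viability read as ATP content by CellTiter-Glo luminescence.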
TDP1 cell noCPT = qHTS for Inhibitors of human tyrosyl-DNA phosphodiesterase 1 (TDP1): qHTS in cells in absence of CPT; DT40 Tdp1-/- hTDP1 cells, no CPT, ATP luminescence, 48 h; Potency, µM (titrated, usually from 46.2 µM), for inactives: at the highest dose activity change, negative = growth inhibition, most hits filed as inhibitors; 15% of 420,000 active; also: potency is read from the fitted curve at half-maximal effect; % is scaled to controls: 0 for no effect and ±100 for the full control effect; nearly all actives have a fitted effect of over 55% in size
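No-CPT arm: Tdp1-/-;hTDP1 DT40 cells (400/well) plus compounds, incubated ≥48 hr at 37 °C. Readout CellTiter-Glo luminescence.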
ClpP mod = qHTS Assay for Activators of ClpP; purified B. subtilis ClpP, FRET peptide cleavage, 20 min; Potency, µM (doses to about 57.5 µM), inactives show at the highest dose activity change, negative = active; 1.9% of 340,000 active; AID 651965, 2013; active = well fitted falling curve with a large enough effect; inconclusive = small, poorly fitted or top-dose-only effect; inactive = no such curve, though single readings can be large or run the other way; also: potency is read from the fitted curve at half-maximal effect; the source files actives as falling curves though it sought activators and does not explain the sign; nearly all actives have a fitted effect of over 65% in size
Target sequence (P80244 whole entry, looked up): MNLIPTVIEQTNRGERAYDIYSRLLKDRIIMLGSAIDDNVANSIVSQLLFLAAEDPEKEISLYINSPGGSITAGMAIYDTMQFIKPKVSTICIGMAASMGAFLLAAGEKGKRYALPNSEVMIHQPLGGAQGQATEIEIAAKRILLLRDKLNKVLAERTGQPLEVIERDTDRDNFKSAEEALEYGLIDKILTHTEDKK
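FRET quenching reversal measured ClpP activation: 10 microg/mL B. subtilis ClpP at pH 8 with the FRET-FV decapeptide, read at 430 nm after 320 nm excitation. The 20-min minus 0-min signal was scaled between DMSO/no-enzyme wells and ADEP (5.8 microM final).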
IL1B secr inh = qHTS for Inhibitors of Inflammasome Signaling: IL-1-beta AlphaLISA Primary Screen; AID 743279, 2014; 4.7% of 360,000 active; THP-1 LPS/ATP IL-1B secretion, AlphaLISA, 16 h; stronger effect = lower value; activity change, % at 57.5 µM; in the data active = activity change below about -50%; inconclusive = mostly about -30% to -49%; also: % is scaled to controls: 0 for no effect and ±100 for the full control effect
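Secreted IL-1B measured by AlphaLISA bead assay after 16 h compound exposure of THP-1 cells; compounds (final up to 57.5 uM) added 1 h before LPS (250 ng/mL) and ATP (1.25 mM) stimulation; lower signal means less secretion.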
Numbers without * were called inactive; ? = inconclusive; nt = not tested or not shown; ! = not active in a repeat; [ ] = remark or other dose. Shown are actives, neighbours in structure and some others; about 21% of the full set was active somewhere. Unless noted, calls follow the shape of the dose curve; as a rule, active = well fitted inhibition curve with a large enough effect; inconclusive = small, poorly fitted or top-dose-only effect; inactive = flat fitted curve, though single readings scatter.

SMILES	DRD3 antagonist	DRD3 agonist	DT40 TDP1 CPT	TDP1 cell noCPT	ClpP mod	IL1B secr inh
CC(=O)Nc1cc(-c2cccc(N)c2)cn2c(-c3ccccc3)cnc12	7	2	18µM*	?	-12%	-4
CCc1nc2ccc(C(=O)NCCCn3ccnc3)cn2c1N(C)Cc1cccs1	-4	3	?	?	-4%	-24
CCC1CN(CCNC(=O)c2cc(C(C)C)nn2C)Cc2cc(OC)ccc2O1 (configuration not stated)	nt	nt	-13%[9.04 µM]	-23%	nt	nt
CCOC(=O)c1c(-c2ccccc2)csc1NC(=O)c1cc(S(=O)(=O)N2CCOCC2)ccc1C	38	1	7.3µM*	?	?	-7
CC(C)OC(=O)C(=O)NNc1ccccc1	12	7	-1%	-17%	nt	19
CCc1ccc(CNC(=O)CCCN2C(=O)c3cccnc3Oc3ccc(Cl)cc32)cc1	nt	6	21µM*	18µM*	0%	nt
CCCS(=O)(=O)c1c(S(=O)(=O)CCC)c2c(N)cccn2c1C(=O)c1ccc(Br)cc1	0	5	16µM*	?	1%	-17
C=CCN1C(=O)c2ccc(C(=O)N(CC)CC(=O)Nc3cc(Cl)ccc3C)cc2C1=O	0	-8	1%	-18%	-4%	5
Cc1ccccc1C(=O)N1CCc2c([nH]c3ccccc23)C1C(F)(F)F (configuration not stated)	-16	-11	?	?	-1%	-55*
COc1cc(OC)cc(C(=O)NC(=S)Nc2ccc(N3CCCC3)cc2)c1	3	-2	15µM*	8.2µM*	2%	0
O=C(CSc1ncnc2scc(-c3ccccc3)c12)N1CCN(Cc2ccc3c(c2)OCO3)CC1	15	7	?	13µM*	-2%	-25
COCCN(C(=O)COC(=O)c1ccc2ccccc2c1)c1c(N)n(Cc2ccccc2)c(=O)[nH]c1=O	0	-2	-21%	-26%	-23%	-10
Cc1cc(-c2n[nH]c(=S)n2/N=C/c2ccc(Cl)c([N+](=O)[O-])c2)n[nH]1	-15	-24	?	?	-1%	15
CC(=O)Nc1cc(-c2cccc(C(=O)N(C)C)c2)cn2c(-c3ccc(F)cc3)cnc12	4	5	?	?	-23%	nt
Cc1cc(C)cc(NC(=O)[C@H]2O[C@@H]3OC(C)(C)O[C@@H]3[C@H]3OC(C)(C)O[C@H]32)c1	nt	-4	-8%	?	-3%	nt
CCCCCCCCCCCCCCCC[n+]1cccc(C(=O)N(CC)CC)c1	-74*!	-11	2.9µM*	2.6µM*	0%	-63*
COc1ccccc1C(CNC(=O)CNC(=O)c1ccc(Cl)c(Cl)c1)N1CCCC1 (configuration not stated)	?	-8	-10%	16µM*	-1%	-6
Cc1ccccc1C(=O)Nc1ccc(C(=O)N2CCCC(O)c3cc(Cl)ccc32)c(C)c1 (configuration not stated)	nt	3	?	?	nt	nt
COc1ccc(C2CC(=O)c3cc(-c4nc(-c5cccc([N+](=O)[O-])c5)cs4)c(=O)n(-c4ccccc4N)c3C2)cc1 (configuration not stated)	nt	-6	-14%	-15%	1%	nt
COc1ccccc1NC(=O)C(=O)NCCC1CCCCN1S(=O)(=O)c1ccc(F)cc1 (configuration not stated)	-14	-23	15µM*	18µM*	-1%	-24
CCOC(=O)c1cccc(NC(=O)CSc2nc3cccnc3n2C)c1	-7	9	21µM*	16µM*	0%	-53*
COc1ccc(-c2nc(C#N)c(N3CCC(C(N)=O)CC3)o2)cc1OC	-20	-7	-9%	15%	-2%	-8
Cc1ccc(-c2nc(CS(=O)(=O)CC(=O)NC(C)CCc3ccccc3)c(C)o2)cc1 (configuration not stated)	nt	5	?	?	-15%	nt
CCc1cc2cc(C)cc(C)c2nc1SCC(=O)N1CCN(C(=O)c2ccco2)CC1	36	18	?	?	-3%	-54*
Cc1nc(Nc2ccc(Cl)cc2)c2oc3ccccc3c2n1	26	10	?	?	nt	12
SMILES	DRD3 antagonist	DRD3 agonist	DT40 TDP1 CPT	TDP1 cell noCPT	ClpP mod	IL1B secr inh
O=C(/C=C/c1ccc(O)cc1)c1c(O)cc(O)cc1O	6	0	0%	-23%	-2%	-8
CCN1CCCC1CNC(=O)CN(C)S(=O)(=O)c1ccc(Cl)cc1 (configuration not stated)	7	3	8%	-2%	nt	5
CCOC(=O)N1CCN(Cc2cn[nH]c2-c2cccc3ccccc23)CC1	-4	0	-27%	?	0%	-15
CC1(c2ccccc2)NC(=O)N(CC(=O)Nc2nc(-c3ccccn3)cs2)C1=O (configuration not stated)	-12	1	23µM*	15µM*	-6%	-3
COc1ccc(C)cc1NC(=O)c1ccc2c(c1)OCO2	-15	-5	-12%	-25%	0%	2
CCCCCC(=O)N/N=C/c1ccc([N+](=O)[O-])o1	-8	-19	11µM*	?	-5%	21
O=[N+]([O-])c1ccc(CNc2cccc(Cl)c2)s1	-5	-4	?	?	-1%	-95*

High-throughput results as filed in PubChem BioAssay.
